Measured values taken from PubChem BioAssay (NCI).
This is part of a sample that, as a whole, favours compounds with a hit. Of some 83,000 tested, about 20% had one in any assay.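 Cell lines were cultured in 96-well plates, exposed to a single compound concentration, and assessed for percent growth 48 hours later.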 Unmarked numbers belong to inactive results. Activity calls are given as the source filed them. The calls were made as follows: active = growth percent below 10; inactive = the rest.

Columns and labels:
Assay in all cases: NCI-60 one-dose screen, 48 h (100 = growth as untreated, 0 = no growth, -100 = all killed)
Conditions in all cases: 10 µM unless noted
T-47D breast = system: T-47D breast
MDA-MB-435 melanoma = system: MDA-MB-435 melanoma
SW-620 colon = system: SW-620 colon
MCF7 breast = system: MCF7 breast
HCT-116 colon = system: HCT-116 colon
HCC-2998 colon = system: HCC-2998 colon
KM12 colon = system: KM12 colon
BT-549 breast = system: BT-549 breast

Compound	growth (T-47D breast) [%]	growth (MDA-MB-435 melanoma)	growth (SW-620 colon)	growth (MCF7 breast)	growth (HCT-116 colon)	growth (HCC-2998 colon)	growth (KM12 colon)	growth (BT-549 breast)
CN1C[C@@H](c2ccc(Cl)cc2)[C@]2(NC(=S)N(c3ccccc3)C2=O)[C@@]12C(=O)NC1C=CC(Br)=C[C@H]12 (stereo partly specified)	49.5	77.4%	85.2%	51.3%	27.5%	94.9%	78.5%	–
CSc1ccc(Cl)c(C(=O)Nc2sccc2C(N)=O)c1	44.1	110%	96.5%	64.8%	109%	102%	99.8%	–
O=C(O)c1ccc(CO)o1	105	109%	104%	84.1%	103%	111%	106%	–
Nc1c(C(=O)Nc2ccccc2)sc2nc3c(cc12)CCCCCC3	38.2	-17% (active)	27.5%	12.1%	2.39% (active)	13.4%	15.8%	–
NS(=O)(=O)Oc1ccc(-c2sc3cc(O)ccc3c2C(=O)c2ccc(OCCN3CCCCC3)cc2)cc1	86.6	-28% (active)	51.7%	29.4%	43.5%	59.5%	65.3%	–
CCOc1cc(C2C(Cl)C(=O)N2n2cnnc2)ccc1O (stereo unspecified)	–	96.2%	97.2%	97.5%	93.3%	99.7%	99.1%	93%
O=C(/C=C/c1ccccc1)c1ccc2ccccc2c1	47.4	103%	–	49.9%	-5.91% (active)	–	93.2%	–
CC(C)n1nc(C#Cc2cccc3cc(-c4cccc(C(F)(F)F)c4)ncc23)c2c(N)ncnc21	–	67.3%	71.8%	75.7%	31.4%	98.1%	60.9%	97.7%
CCCCN(CCCC)CCCn1c(=O)c2sc3ncccc3c2n2nnc(-c3ccccc3)c12	–	-84.2% (active)	100%	93.2%	83.6%	118%	107%	124%
C=C(CNCCc1ccc(O)cc1)[C@@H]1CC[C@]2(COC3CCCCO3)CC[C@]3(C)[C@H](CC[C@@H]4[C@@]5(C)CCC(NCCO)C(C)(C)[C@@H]5CC[C@]43C)[C@@H]12 (stereo partly specified)	–	-89.8% (active)	-76.2% (active)	-84.3% (active)	-95.3% (active)	-89.5% (active)	-84.9% (active)	41.2%
CCn1nc(C#Cc2c(C)ccc3c(Nc4ccc(Cl)cc4)nccc23)c2c(N)ncnc21	–	-26.3% (active)	25%	6.61% (active)	6.73% (active)	31.6%	14.2%	10.5%
CCNCCNc1cc(C2CCCC2)c(C#N)c2nc3ccccc3n12	13.8	11.2%	8.01% (active)	29.6%	1.61% (active)	32.7%	35%	–
CCN1CCN(c2ccc(Nc3cc(-c4cccnc4Nc4c(Cl)c(OC)cc(OC)c4Cl)ncn3)cc2)CC1	–	89.7%	55%	40.9%	71.9%	75.6%	73.9%	60.1%
CCCCn1c(=O)[nH]c(N)c(C(c2ccc(F)cc2)c2c(N)[nH]c(=O)n(CCCC)c2=O)c1=O	39.6	64.7%	91.1%	46.8%	–	72.9%	61.3%	–
CCOC(=O)Cc1csc2nc(-c3ccccc3)nn12	92.9	113%	98.5%	96.5%	98.2%	103%	105%	–
Cn1c(NCCc2ccc(O)c(O)c2)nc2c1c(=O)n(Cc1ccc(Cl)cc1)c(=O)n2C	–	76.3%	75.9%	75.3%	71.4%	89.3%	79.6%	71.6%
CCOC(=O)c1sc(-c2ccc(OS(=O)(=O)c3ccc(C(C)(C)C)cc3)c(C=O)c2)nc1C	31.2	57.2%	19.9%	33.9%	15.2%	52.4%	17.9%	–
COc1cc2oc(-c3cccc(C(=O)Nc4ccc(C)cc4)c3)cc(=O)c2c(OC)c1OC	–	27.9%	59.5%	24.5%	19.6%	49.9%	33%	36.6%
CCCCS(=O)(=O)Oc1ccc(-c2nc(C)c(C(=O)OCC)s2)cc1C=O	80.6	37.1%	30.2%	35.6%	8.67% (active)	94.4%	57%	–
C=C1c2c(C)nn(-c3ccc(S(N)(=O)=O)cc3)c2N(C)C23CC1C1(C)c4c(C)nn(-c5ccc(S(N)(=O)=O)cc5)c4N(C)C(C)(CC12)C3 (stereo unspecified)	–	32.9%	39.2%	15.9%	14.4%	47%	33.1%	49.6%
O=C(O)c1ccccc1C(=O)Nc1ccc(Cl)cc1	87.2	85.7%	93%	103%	96.3%	92.6%	85.8%	–
O=C(C[C@@]1(O)C(=O)Nc2c(Cl)ccc(Cl)c21)c1ccc(C2CC2)cc1	40.5	-48% (active)	19.4%	16.5%	–	9.4% (active)	24.7%	–
O=C(NC(=S)Nc1ccc(-c2nc3ccccc3[nH]2)cc1)c1ccc2ccccc2c1	18.5	22.6%	34.2%	36.4%	3.95% (active)	66.2%	31.3%	–
N=C(N)c1ccc(-c2ccc(-c3ccc(Cl)cc3Cl)o2)nc1	59.2	-92.1% (active)	-68.7% (active)	-54.6% (active)	-75.5% (active)	-34.3% (active)	-35.5% (active)	–
COc1ccc(Nc2ncc(Br)c(NCCCNC(=O)C3CCC3)n2)cc1	–	53.8%	29.1%	41.1%	5.88% (active)	42.4%	15.2%	-33.9% (active)
